# In PubChem BioAssay (NCATS):
# Inconclusive results are not listed. Unmarked numbers belong to inactive results. Activity calls are given as the source filed them. Calls come from the whole dose curve; as a rule, active = well fitted inhibition curve with a large enough effect; inconclusive = small, poorly fitted or top-dose-only effect; inactive = flat fitted curve, though single readings scatter. *1 amine or outer side, *2 acyl side, *3 side chain or, on linkers, in order; H or OH if unused. Where a SMILES comes first, the peptide text is derived from it. [ ]: non-standard residue; d: D form. X4 = CC(C)=CCc1cc(C(O)C(N[*:1])C(=O)[*:2])ccc1O
# Test system: HEK293
# Assay: Cytotoxic Profiling of Annotated Libraries Using Quantitative High-Throughput Screening (AID 1296008); note: nearly all actives have a fitted effect of over 60% in size
# Settings: Five cell lines viability, CellTiter-Glo ATP luminescence, 48-72 h; max response: hits give low values
# Method in brief: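 Cells exposed to compounds for 48 or 72 hr at 37 degrees Celsius. Viability read as ATP-coupled luminescence with CellTiter-Glo after 10 min at room temperature.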
# % is set by controls: 0 for no effect and ±100 for the full control effect; potency is the fitted concentration of half-maximal effect.
SMILES,Potency,outcome,max response [%]
Cn1nnc(-c2ccc(-c3ccc(N4C[C@H](CO)OC4=O)cc3F)cn2)n1,4110 nM (active),,
CC(=O)OC1CC2C3(C)CCC(OC(=O)CC(=O)O)C(C)(C)C3CCC2(C)C2(C)CCC(C3(C)CCC(=O)O3)C12 (centres undefined),,inactive,
COc1cc(O)cc(/C=C/c2ccc(O[C@@H]3O[C@H](CO)[C@@H](O)[C@H](O)[C@H]3O)cc2)c1,,,-4.02
O=S(=O)(c1ccccc1)c1cnc2c(N3CCNCC3)cccc2c1,,,-8.82
CC(C)c1cc(C(=O)N2CC[C@H](NC(=O)C3CC3)C2)n[nH]1,,,-6.43
CC(=O)OC1C(O)CC2(C)C(CCC(C)C23Cc2c(O)cc(CO)c(C=O)c2O3)C1(C)C (centres undefined),,,-11.5
COC(=O)CC(C)(O)CC(=O)OCc1ccc(O[C@@H]2O[C@H](CO)[C@@H](O)[C@H](O)[C@H]2O)cc1 (some centres undefined),,inactive,
CC(Cc1cc2c(c(C(N)=O)c1)N(CCCO)CC2)NCCOc1ccccc1OCC(F)(F)F (centres undefined),23100 nM (active),,
O=C1CCC=CC1(O)C(=O)OCc1ccccc1O[C@@H]1O[C@H](CO)[C@@H](O)[C@H](O)[C@H]1O (some centres undefined),,,-24.1
Cc1ccccc1C#Cc1ccc(CCC(=O)O)cc1,,,-13.9
C=C1C(O)CC2C(C(=O)O)=COC(O[C@@H]3O[C@H](COC(=O)/C=C/c4ccc(O)cc4)[C@@H](O)[C@H](O)[C@H]3O)C12 (some centres undefined),,inactive,
O=C(OC1C=C(CO)C2C(OC3OC(CO)C(O)C(O)C3O)OC=CC12)c1ccc(O)cc1 (centres undefined),,,-4.58
COC(=O)CC(O)CC(O)/C=C/c1c(C)ccc2c1C(O)CC(C)C2 (centres undefined),,inactive,
COc1cc(O)c2c(c1)C1=C[C@H](O)[C@@H](O)C[C@]1(C)OC2=O,,inactive,
CC(C)c1ccc(CO)cc1O[C@@H]1O[C@H](CO)[C@@H](O)[C@H](O)[C@H]1O,,inactive,
CC(=O)O[C@@H]1[C@H](O)[C@@H](O[C@@H]2O[C@@H](C)[C@H](O[C@@H]3OC[C@@H](O)[C@H](O[C@@H]4OC[C@@H](O)[C@H](O)[C@H]4O)[C@H]3O)[C@@H](O[C@@H]3O[C@H](CO)[C@@H](O)[C@H](O)[C@H]3O)[C@H]2O)[C@H](OC(=O)[C@]23CCC(C)(C)C[C@H]2C2=CCC4[C@@]5(C)CC[C@H](O[C@@H]6O[C@H](C(=O)O)[C@@H](O)[C@H](O[C@@H]7OC[C@@H](O)[C@H](O)[C@H]7O)[C@H]6O[C@@H]6O[C@H](CO)[C@H](O)[C@H](O)[C@H]6O)[C@@](C)(C=O)C5CC[C@@]4(C)[C@]2(C)CC3)O[C@@H]1C (some centres undefined),,,-5.31
C/C=C(\C)C(=O)O[C@@H]1CC2[C@@H](CC=C3C[C@@H](O[C@H]4C[C@H](OC)[C@H](O[C@H]5C[C@H](OC)[C@H](O[C@@H]6O[C@H](C)[C@@H](O[C@H]7C[C@H](OC)[C@H](O[C@@H]8O[C@H](CO)[C@@H](O)[C@H](O)[C@H]8O)[C@@H](C)O7)[C@H](OC)[C@H]6O)[C@@H](C)O5)[C@@H](C)O4)CC[C@@]32C)[C@@]2(O)CC[C@H](C(C)=O)[C@@]12C (some centres undefined),,,-3.44
C=C(CCC1=C(C)[C@H]2[C@H](CC3[C@@H]4CC=C5C[C@@H](O)C[C@@H](O)[C@]5(C)C4[C@H](O)C[C@@]32C)O1)CO[C@@H]1O[C@H](CO)[C@@H](O)[C@H](O)[C@H]1O (some centres undefined),1370 nM (active),,
C[C@@H]1CC[C@@]2(OC1)O[C@H]1C[C@H]3[C@@H]4CC=C5C[C@@H](O)CC[C@]5(C)[C@H]4CC[C@]3(C)[C@H]1[C@@H]2C,,,-1.54
COC1=CC(=O)CC(C)C12Oc1cc(OC)cc(O)c1C2=O (centres undefined),,,0.0359

SMILES,Potency,outcome,max response [%]
CC(C)(C)NS(=O)(=O)c1cncc(-c2cc(F)c3nc(N)nn3c2)c1,,,-1.27
CC(C)=CCc1cc(C(O)C2NC(=O)CNC(=O)C(Cc3c[nH]c4ccccc34)NC(=O)C3CCCN3C(=O)CNC(=O)C(C(C)C)NC(=O)CNC2=O)ccc1O (centres undefined) (cyclo(G[X4]GVGPW); configuration not given here),,,-8.38
Cc1cc(N2CCN([C@@H]3CN[C@H](C(=O)N4CCSC4)C3)CC2)n(-c2ccccc2)n1,,,-23.9
CC(=O)N1CCN(Cc2ccc([C@H](C)Nc3nccc(N4C(=O)OC[C@@H]4C(C)C)n3)cc2)CC1,,,-108
C/C(=C\CCC(C)CCO)C(=O)OC1(C)CCC2C(C(=O)O)=COC(OC3OC(CO)C(O)C(O)C3O)C21 (centres undefined),,inactive,
Cc1cc(C(N)=O)ccc1-n1c(CCC(=O)O)ccc1-c1ccc(-n2ccnc2)cc1,,,-3.97
NC(=O)c1csc(C2OC(CO)C(O)C2O)n1 (centres undefined),,,-9.16
COc1c2c(c(CO)c3c1C(=O)OC3)OC1(C)CCC3(O)C(C)(C)OC(=O)CCC3(C)C1C2 (centres undefined),,inactive,
CC1=C(C)C(=O)OC(C(C)C2CCC3C4CC=C5CC(OC6OC(COC7OC(CO)C(O)C(O)C7O)C(O)C(O)C6O)CC(O)C5(C)C4CCC23C)C1 (centres undefined),,,-1.67
O=C(NCc1cccc(O)c1)c1cc2cc(F)ccc2[nH]1,,,-13.7
CCOc1cc(CC(=O)NC(CC(C)C)c2ccccc2N2CCCCC2)ccc1C(=O)O (centres undefined),,,-4.19
CC1(C)CC2C(C1)C(C)(O)C13CC1(COC3=O)C2O (centres undefined),,,-10.5
NC1(C(=O)NC(CCO)c2ccc(Cl)cc2)CCN(c2ncnc3[nH]ccc23)CC1 (centres undefined),1030 nM (active),,
COC(=O)c1ccnc(-c2cc(C(=O)NCCc3ccccc3)ccn2)c1,,,-3.61
COc1cc(OC)c(/C=C/S(=O)(=O)Cc2ccc(OC)c(NCC(=O)O)c2)c(OC)c1,58 nM (active),,
COC(=O)c1cc(OC)cc(OC)c1C(=O)c1c(OC)cc2c(c1O)C1CCCC(C)(O2)O1 (centres undefined),,,-5.64
O=C(O)CC1CCC(c2ccc(-c3ccc4nc(C(=O)NCc5ccc(OC(F)(F)F)cc5)cn4c3)cc2)CC1 (centres undefined),,,-9.35
COc1cc2occc2c(O[C@@H]2O[C@H](CO)[C@@H](O)[C@H](O)[C@H]2O)c1CCC(=O)O,,inactive,
O=C(Nc1nc2ccccc2n1CCc1ccccc1)c1ccccc1,,,-110
